BAZ2B block: inhibitors of human BAZ2B bromodomain. Potency, µM (doses to about 114 µM), actives largely listed as inhibitors. AID 504333. 360,000 tested, 4.4% active. AlphaScreen BAZ2B-H3K14Ac peptide displacement. Q9UIF8; further: nearly all actives have a fitted effect of over 60% in size
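AlphaScreen displacement of biotin-H3(5-23)K14Ac peptide (50 nM final) from BAZ2B (50 nM final) in PBS pH 7.4, 0.01% Tween-20; complex preformed 30 min RT, then compounds (top 110 uM) 30 min RT, beads 20 min dark.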
G9a block: G9a (human) methyltransferase inhibition; G9a H3K9 monomethylation, AlphaScreen, 2 h; Potency, µM (top dose mostly 102 µM), usual class: inhibitors; 350,000 tested, 8.8% active; further: nearly all actives have a fitted effect of over 75% in size
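Enzyme 20 nM + cpd, 15 min RT; add b-H3K9 pep 500 nM / SAM 20 uM; 2 h RT; anti-H3K9me1 Ab 0.5 ug/mL + SA donor / anti-rabbit acceptor beads 20 ug/mL each, 10 min; AlphaScreen read.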
GLS inhibitor: glutaminase GLS (human) inhibition. O94925. GLS enzymatic activity, qHTS titration. Potency, µM (highest dose often 45.5 µM), hits mostly inhibitors. 410,000 tested, 0.21% active. AID 624170
Target sequence (O94925 whole entry, looked up): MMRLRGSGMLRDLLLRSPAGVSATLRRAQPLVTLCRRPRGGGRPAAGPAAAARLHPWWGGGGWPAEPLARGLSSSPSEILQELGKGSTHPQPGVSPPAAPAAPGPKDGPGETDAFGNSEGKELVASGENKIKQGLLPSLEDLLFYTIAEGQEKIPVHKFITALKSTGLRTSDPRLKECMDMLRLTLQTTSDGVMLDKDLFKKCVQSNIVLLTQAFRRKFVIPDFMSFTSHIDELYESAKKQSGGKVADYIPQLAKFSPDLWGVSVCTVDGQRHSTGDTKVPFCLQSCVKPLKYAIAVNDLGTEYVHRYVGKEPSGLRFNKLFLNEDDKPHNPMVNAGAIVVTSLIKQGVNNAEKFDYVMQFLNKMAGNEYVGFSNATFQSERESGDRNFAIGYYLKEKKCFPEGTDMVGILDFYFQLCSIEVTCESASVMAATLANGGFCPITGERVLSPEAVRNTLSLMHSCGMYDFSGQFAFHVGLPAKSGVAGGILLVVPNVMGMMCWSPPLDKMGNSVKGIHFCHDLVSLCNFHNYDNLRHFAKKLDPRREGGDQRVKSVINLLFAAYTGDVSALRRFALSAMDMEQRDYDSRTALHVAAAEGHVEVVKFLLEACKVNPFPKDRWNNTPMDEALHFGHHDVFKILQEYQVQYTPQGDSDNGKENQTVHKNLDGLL
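hKGA in 45 mM KH2PO4 (pH 8.2), 0.02% Tween-20 with compound, then 1mM L-Glutamine (stock as added) plus glutamate oxidase/HRP/Amplex red coupling mix. Fluorescence read initially and after 30 min at RT; signal change reflects glutamate formation.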
HP1b binding inh: inhibitors of HP1-beta chromodomain binding to methylated histone tails. P83916. AlphaScreen HP1-beta / biotin-H3K9me3 peptide binding. Potency, µM (top dose mostly 114 µM), usual class: inhibitors. 390,000 tested, 0.56% active; further: nearly all actives have a fitted effect of over 70% in size
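HP1-beta protein (50 nM final) preincubated 30 min at room temperature with biotinylated H3(1-18)K9me3 peptide (50 nM) in PBS pH 7.4, 0.01% Tween-20, then compound added for 30 min. AlphaScreen streptavidin donor/nickel chelate acceptor beads (10 ug/mL final), 30 min dark, luminescence read.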
JMJD2A Tudor inh: JMJD2A Tudor domain (human) inhibition; O75164; Potency, µM (doses to about 114 µM), actives largely listed as inhibitors; AlphaScreen JMJD2A-Tudor / H3K4me3 peptide binding; 390,000 tested, 4.4% active; further: nearly all actives have a fitted effect of over 50% in size
Hits are given with their value; 0 = inactive; ? = inconclusive; - = not tested or not shown; ! = not confirmed by another sample; [ ] = dose if it differs, or a comment. An excerpt weighted towards active compounds, which were near 10% of everything screened. The call rests on the fitted dose curve; in most records, active means well fitted curve in the direction sought with a large enough effect; inconclusive means small, poorly fitted or top-dose-only effect, or another doubt; inactive means no such curve, though single readings can be large; an effect the other way counts as inactive or inconclusive.

SMILES	BAZ2B block	G9a block	GLS inhibitor	HP1b binding inh	JMJD2A Tudor inh
CCOc1cccc2sc(N(CCCN(C)C)C(=O)c3ccc(S(=O)(=O)N(C)CC4CCCO4)cc3)nc12 (stereo not given)	0	0	0	0	0
O=C(Nc1nc2ccccc2s1)c1ccc(N2CCCCC2)c([N+](=O)[O-])c1	10µM	?	0	0	?
COc1ccc(CNC2C[C@H]3CCCC(=O)N4CC[C@@H](C2)[C@@H]34)cc1 (stereo not given in full)	-	0	0	0	0
CCCSc1cc(NCCOC(=O)CCC)c([N+](=O)[O-])c2nonc12	0	?	0	0	0
Cc1cc(-c2csc(NC(=O)c3ccc(=O)[nH]c3)n2)c(C)n1Cc1ccccc1	0	?	0	0	?
CCOC(=O)N1CCN(CC(=O)NC(=O)Nc2ccc3c(c2)OCCO3)CC1	0	50µM	0	0	0
CCOc1ccc(C(=O)CSc2nnc(N)s2)cc1	0	32µM	0	0	0
Clc1ccc(N2CCOCC2)nn1	0	0	0	0	0
Cc1cc2ccccc2nc1Br	0	?	0	?	0
C#CCOCCOCCOCCNc1nc(N2CCN(C(=O)[C@H](CCC(=O)O)n3cc([C@@H](N)[C@H](C)CC)nn3)CC2)nc(N2CCN(C(=O)[C@H](CCC(=O)O)n3cc([C@@H](N)CC(N)=O)nn3)CC2)n1	-	-	0	0	56µM
COc1ccc(NC(=S)N/N=C/c2cccn2Cc2ccc(F)cc2Cl)cc1	17.8µM	22.4µM	?	?	28.2µM
COc1ccc(CNC(=O)CSc2ncn[nH]2)cc1	0	2.82µM	0	0	0
CCOc1ccccc1C1NC(c2ccc3c(c2)OCO3)=CC(c2ccccc2O)N1 (stereo not given)	-	-	-	0	0
CO/S(=N\S(=O)(=O)c1ccc(Cl)cc1)c1ccc([N+](=O)[O-])cc1 (stereo not given)	-	3.2µM	-	-	-
CN(CCOc1ccc(Cl)cc1)C(=O)c1ccc(S(=O)(=O)N2CCOCC2)cc1	0	0	0	0	0
CC(C)CCC1(CCO)C(=O)N=C(N)NC1=O (stereo not given)	-	-	0	0	0
CCCCN1C(=O)C(CC(=O)NCCCN(C)C)CC(C(=O)N(CC)CC)=C1C (stereo not given)	-	-	0	-	-
Cc1cc(C(=O)CSc2nc(N)cc(=O)[nH]2)c(C)n1-c1ccc(OC(F)F)cc1	0	0	0	0	0
COc1ccccc1NC(=O)COC(=O)c1c(C)nn(-c2ccccc2)c1C	0	0[12.7 µM]	0	0	0
CC1CC(C)CN(CCOc2cccc(Cl)c2Cl)C1 (stereo not given)	?	13µM	0	?	79µM
Cc1nc(N2CCCCC2)c2c(-c3cccs3)csc2n1	0	0	0	0	0
Cc1onc(-c2c(Cl)cccc2Cl)c1NC(=O)NNc1ccccn1	0	0	0	0	0
Cc1nc([N+](=O)[O-])c(Br)n1CC(=O)c1ccc(Cl)cc1	0	50µM	0	0	0
CC(=O)Oc1ccc(N(C(C)=O)S(=O)(=O)c2cccs2)c2ccccc12	0	13µM	0	0	0
COc1ccccc1-c1nnc(NC(=O)c2ccc(S(=O)(=O)N3CCOCC3)cc2)o1	0	0[12.7 µM]	0	0	79µM
SMILES	BAZ2B block	G9a block	GLS inhibitor	HP1b binding inh	JMJD2A Tudor inh
Cc1ccc(-c2csc(N/N=C/c3ccco3)n2)cc1	?	?	0	0	50µM
CN(C)S(=O)(=O)c1ccc(-c2csc(N/N=C/c3ccco3)n2)cc1	0	28µM	?	0	0
CCOC(=O)C1=C(O)/C(=C\c2ccc(CNS(=O)(=O)c3ccc(Br)cc3)o2)N=C1C	0	?	0	0	56µM
O=C(Cc1ccccc1F)Nc1ccccc1N1CCCC1	0	0	0	0	?
CCOC(=O)CSc1nnc(Cc2ccccc2)n1Cc1ccco1	0	?	0	0	0
Cc1ccccc1-c1nc(C#N)c(N2CCCCC2)o1	22µM	35µM	0	45µM	?
O=c1c(-c2cccc([N+](=O)[O-])c2)[n+]([O-])c2ccccc2n1O	?	?	0	0	56µM
O=C(COC(=O)C1CCCCC1C(=O)N1CCc2ccccc21)NCc1ccco1 (stereo not given)	50.1µM	28.2µM	0	0	0[11.4 µM]
O=C(O)c1nccnc1C(=O)Nc1ccc(S(=O)(=O)N2CCOCC2)cc1	0	44.7µM	0	0	?
COc1ccc(NC(=S)Nc2ccccn2)c(OC)c1	0	?	0	0	0
CCCOC(=O)C1[C@H]2C(=O)N(Cc3ccco3)C[C@]23C=C[C@H]1O3 (stereo not given in full)	0	50µM	0	0	0
COc1cccc(-c2nc(CS(=O)CC(=O)NCc3ccc4c(c3)OCO4)c(C)o2)c1 (stereo not given)	0	50.1µM	0	0	0
CCOC(=O)c1ccc(S(=O)(=O)NCCN(CC)CC)cc1	0	?	0	0	0
CCn1c(COc2ccc(=O)n(-c3ccccc3)n2)n[nH]c1=S	0	25µM	0	0	20µM
COC(=O)Nc1ccc(NC(C)=O)cc1	0	0	0	0	0
COc1ccc(O)c(C(=O)c2cnn(-c3ccccc3)c2)c1	0	4.47µM	0	0	0
O=C(O)c1ccc(C2Nc3ccccc3-c3nnc(SCc4ccc(Cl)cc4)nc3O2)cc1 (stereo not given)	50.1µM	0	0	0	?
O=C(C[n+]1cccc(CNC(=O)c2ccc(OC(F)F)cc2)c1)c1ccccc1	0	?	0	0	0
c1ccc(C2c3c(ccc4ccccc34)Oc3ncn4nc(-c5ccco5)nc4c32)cc1 (stereo not given)	0	?	0	0	0
Cc1ccccc1Nc1nc(NCc2ccco2)c2ccccc2n1	?	?	0	?	56.2µM
COc1cc(OC)c(C(=O)Nc2cccc3ccccc23)cc1OC	0	-	0	0	0
CC(COc1ccc(/C=C/c2ccccc2)cc1)[N+](C)(C)C (stereo not given)	0	4µM	0	0	0
C=CCN=C1N[C@@H](c2ccccc2)C(C(=O)OC)=C(C)N1CC	0	39.8µM!	0	0	0
CC1CCCCCCC1OC(=O)c1ccccc1C(=O)O (stereo not given)	-	-	0	0	0
O=C(NCCN1C(=O)S/C(=C\c2cccnc2)C1=O)c1cc(S(=O)(=O)N2CCOCC2)ccc1F	0	40µM	0	0	?

Source: PubChem BioAssay (National Center for Advancing Translational Sciences (NCATS))
